Hit rate of the full screen: of about 310,000 compounds, about 14,000 (4.5%) showed an effect of 50% or more. The effect is printed as a negative number. This excerpt belongs to a sample that is enriched for strong results.
molecular target: human ether-à-go-go-related gene (hERG) potassium channel (human, UniProt Q12809); test: primary screen, population patch clamp on CHO cells stably expressing hERG; higher = less effect of the substance
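Note: peak tail current of the secondary pulse compared with the same well before compound.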

Chain of human ether-à-go-go-related gene (hERG) potassium channel (Q12809 whole entry, looked up): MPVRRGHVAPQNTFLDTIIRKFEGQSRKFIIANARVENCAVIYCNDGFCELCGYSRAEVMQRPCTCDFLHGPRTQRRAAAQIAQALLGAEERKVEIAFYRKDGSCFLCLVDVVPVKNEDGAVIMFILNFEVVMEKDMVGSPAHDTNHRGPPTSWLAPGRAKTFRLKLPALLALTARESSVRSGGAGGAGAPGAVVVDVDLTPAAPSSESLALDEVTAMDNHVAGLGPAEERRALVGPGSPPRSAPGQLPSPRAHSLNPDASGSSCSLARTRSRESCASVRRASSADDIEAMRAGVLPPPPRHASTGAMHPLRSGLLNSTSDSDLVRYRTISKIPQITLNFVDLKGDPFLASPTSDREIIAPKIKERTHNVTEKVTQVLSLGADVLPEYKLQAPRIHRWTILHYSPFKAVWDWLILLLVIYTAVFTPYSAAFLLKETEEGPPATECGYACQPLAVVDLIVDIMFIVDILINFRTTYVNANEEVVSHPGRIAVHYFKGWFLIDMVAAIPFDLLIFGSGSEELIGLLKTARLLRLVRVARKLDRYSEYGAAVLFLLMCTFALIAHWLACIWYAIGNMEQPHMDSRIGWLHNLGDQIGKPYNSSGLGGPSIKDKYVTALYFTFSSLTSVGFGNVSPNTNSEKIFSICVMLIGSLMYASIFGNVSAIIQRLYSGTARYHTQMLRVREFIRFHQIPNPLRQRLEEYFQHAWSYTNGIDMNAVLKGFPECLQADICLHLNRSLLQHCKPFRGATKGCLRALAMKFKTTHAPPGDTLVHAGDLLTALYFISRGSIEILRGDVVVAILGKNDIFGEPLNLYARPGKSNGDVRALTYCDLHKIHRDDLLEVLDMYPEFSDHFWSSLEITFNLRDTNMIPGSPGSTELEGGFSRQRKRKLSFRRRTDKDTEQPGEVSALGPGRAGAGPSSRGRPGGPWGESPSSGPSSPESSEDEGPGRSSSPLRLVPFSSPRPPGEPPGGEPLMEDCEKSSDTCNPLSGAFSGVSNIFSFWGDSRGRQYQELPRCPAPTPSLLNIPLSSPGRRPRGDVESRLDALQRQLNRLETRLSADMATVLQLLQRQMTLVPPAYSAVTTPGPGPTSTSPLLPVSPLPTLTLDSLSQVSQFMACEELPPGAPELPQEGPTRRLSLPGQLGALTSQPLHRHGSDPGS

| SMILES | hERG current change (%, negative = inhibition) at 10uM [%] |
| --- | --- |
| CCN1CCCC1CN(Cc1cc2cc(C)cc(C)c2[nH]c1=O)C(=O)Nc1ccccc1OC (stereo not shown) | -61.4 |
| COc1ccc(S(=O)(=O)Nc2cc3c4c(c2)CCN4C(=O)CC3)cc1OC | -7.56 |
| COc1cc(C(=O)OCCC(C)C)cc(OC)c1O | -1.55 |
| CC(NC(=O)COc1ccccc1)C(c1ccccc1)N1CCN(C)CC1 (stereo not shown) | -9.29 |
| O=C(Oc1cccc(-n2cnnn2)c1)c1ccco1 | 6.57 |
| COc1ccc(N2CCN(C(=S)NC(=O)c3cccs3)CC2)c([N+](=O)[O-])c1 | -47.8 |
| COc1cc(OC)c(C2SCCS2)c(OC)c1 | 2.14 |
| O=S(=O)(c1ccccc1)N1CCN(c2ccnc3cc(Cl)ccc23)CC1 | -84 |
| CC[C@H](C)C(N)c1cn([C@@H](CC(N)=O)C(=O)N2CCNCC2)nn1 (stereo partly shown) | -10.5 |
| Cc1nn(C)cc1C(=O)NNC(=S)Nc1ccc(Cl)cc1 | 12.6 |
| COc1ccc(C2c3c(ccc4ccccc34)Oc3ncn4nc(-c5ccco5)nc4c32)cc1 (stereo not shown) | -12.4 |
| CC(=O)c1cccc(NC(=S)NC(=O)c2ccccc2Br)c1 | 10.9 |
| CN(C)c1ccc(/C=C2\NC(=S)N(Cc3ccccc3)C2=O)cc1 | -0.668 |
| CCOC(=O)N(Cc1ccccc1)Cc1ccc(C(=O)N[C@@H](Cc2ccccc2)C(=O)O)cc1 | 13.8 |
| Cn1c(CNC(=O)c2ccco2)nnc1SCC(=O)c1ccccc1 | 10.6 |
| Cc1cccc(C)c1NC(=O)C(NC=O)c1ccc(N(C)C)cc1 (stereo not shown) | -11.1 |
| COc1ccc(CC2(CO)CCN(Cc3ccncc3)CC2)cc1 | -21.2 |
| COC(=O)[C@@]1(Cc2ccc(F)cc2)[C@H]2c3cc(C(=O)N(C)C)n(Cc4ccccc4)c3C[C@H]2CN1C(=O)c1ccccc1 | -13.3 |
| CSc1ccc(CN(C)CC(=O)NC(=O)NC(C)(C)C)cc1 | -3.83 |
| O=[N+]([O-])c1ccc(-c2nc(NCC3CCCO3)c3ccccc3n2)cc1 (stereo not shown) | 12.3 |
| CC1CCCCN1C(=O)NC1CC(=O)N(c2ccc3c(c2)OCCO3)C1 (stereo not shown) | 5.7 |
| N#Cc1ccc(OCC(=O)Nc2ccc3[nH]c(=O)[nH]c3c2)cc1 | -4.57 |

| SMILES | hERG current change (%, negative = inhibition) at 10uM [%] |
| --- | --- |
| CCN(CC)C(=O)C1CCCN(Cc2ccc(N(C)C)cc2)C1 (stereo not shown) | -12.5 |
| COc1cc(-c2nc3sc(C)c(C)c3c(=O)o2)cc(OC)c1OC | 19 |
| O=C(NCCc1ccccc1Cl)C1CCC(=O)N(Cc2ccc(Cl)cc2)C1 (stereo not shown) | -56.8 |
| COc1ccc(NC(=O)CSc2nnc(-c3ccoc3C)n2CCc2ccccc2)cc1 | -54.3 |
| O=C(NCc1ccccc1Cl)C1CCN(c2cnccn2)CC1 | -4.12 |
| Cc1nc2ccccn2c1C(=O)N/N=C/c1ccc([N+](=O)[O-])o1 | -64.1 |
| COc1ccc(-c2ncc(CN3CCC(CO)(Cc4cccc(OC)c4)CC3)cn2)cc1 | -4.79 |
| Cc1ccc(NC(=S)N(CCCN2CCC(C)CC2)Cc2ccco2)cc1 | -72 |
| Cc1cc(C(F)(F)F)c2sc(N)nc2n1 | 5.61 |
| CN(C/C(O)=C(\C#N)c1ccccc1)C1CCCCC1 | -0.409 |
| O=C(c1cc(F)ccc1F)C1CCCN(Cc2cc(Cl)ccc2O)C1 (stereo not shown) | 0.916 |
| CNC(C)C#Cc1ccc2c(=O)c3c(OC)cccc3oc2c1 (stereo not shown) | 0.579 |
| Cc1ccc2nc(SCC(=O)NC3CCCC3)nc(=O)n2c1 | -25.1 |
| Cc1cccc(/C(N)=N/OC(=O)COc2ccc(Cl)c(C)c2)c1 | 13.2 |
| Cl.Oc1cccc(C(O)CNCc2ccc(OCc3ccc(Cl)cc3Cl)cc2)c1 (stereo not shown) | 7.89 |
| Cc1ccc(S(=O)(=O)N/N=C/c2ccc(OCC(=O)Nc3ccccc3Cl)cc2)cc1 | 1.73 |
| Cc1ccc(Nc2nc(N)nc(CN3CCCCCC3)n2)cc1 | -72.1 |
| Cc1ccccc1CC1CCN(CCCNC(=O)Nc2ccccc2)CC1 | -68.5 |
| COc1cccc(CNC(=O)Cc2ccc(Br)cc2)c1 | 5.59 |
| COc1cccc(N2CCN(C(=O)c3cccnc3)CC2)c1 | 11.2 |
| CCC(C)(C)c1ccc(OCCCC[n+]2ccc(C)cc2)c(C(C)(C)CC)c1.[Br-] | -75.7 |

Reference: article PMC4336329 (PLoS ONE, 2015)
